Measured values published in PubChem BioAssay AID1117294 (Broad Institute, 2014).
Values without a mark were called inactive.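 Rule for the calls: active = Lowers HeLa cell ATP signal, with fitted half-maximal potency at most twice the top tested dose in every run; inconclusive = runs disagree, or fits flat mid-range or poor; inactive = every run inactive, including signal rising.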

Experiment: HeLa cell cytotoxicity, dose response, cytotoxicity control, CellTiter-Glo luminescence, dry powder, set 3 (AID 1117294)
Settings: HeLa viability, ATP luminescence (CellTiter-Glo), 72 h

## COc1ccc(C(=O)O)cc1S(=O)(=O)Nc1cccc(N2CCCCC2)c1C(F)(F)F
  max activity: 15.2%

## O=S(=O)(O)c1ccc(N2N=C(c3ccccc3)CC2c2ccccc2)cc1 (stereo not drawn)
At 0.0015 µM
  max activity: -32.4%

## COc1ccc(C(=O)O)cc1S(=O)(=O)Nc1cc(C(F)(F)F)ccc1N1CCOCC1
At 0.003 µM
  max activity: -16.9%

## COc1ccc(C(=O)O)cc1S(=O)(=O)Nc1cc(C(F)(F)F)ccc1N1CCCCC1
At 0.0235 µM
  max activity: -13.4%
At 12 µM
  max activity: -15.9%

## COc1ccc(C(=O)O)cc1S(=O)(=O)Nc1cc(C(F)(F)F)ccc1N(C)C
At 6 µM
  max activity: -19%

## COc1ccc(C(=O)O)cc1S(=O)(=O)N1CCN(c2ccc(C(F)(F)F)cc2N)CC1
At 12 µM
  max activity: -20.1%

## COc1ccc(C(=O)Nc2cccc(C(F)(F)F)c2)cc1S(=O)(=O)O
At 26 µM
  max activity: -20.5%
